Compounds without any hit were thinned out: in the full panel of roughly 79,000, 15% have a hit. Activity calls are given as the source filed them. Cut-off read from the data, not from the text of the source: active = growth inhibition above about 70%; inactive = the rest. Where a SMILES comes first, the peptide text is derived from it. [ ]: non-standard residue; d: D form. The star is where a group is joined. ξ: configuration not given here. Hiv = CC(C)[C@H](O)C(=O)O; ξE = NC(CCC(=O)O)C(=O)O; Cbz = O=C(OCc1ccccc1)*
Legend:
[1] = NCI Yeast Anticancer Drug Screen. Data for the rad50 strain (AID 155);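 note: 0% = growth of vehicle-only cultures of the same strain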; conditions: S. cerevisiae rad50 strain growth inhibition; at 50.0 µM; active compounds read high
Outline: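 Growth of the mutant yeast was measured after compound exposure and referenced to vehicle-treated cultures.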

[2] = NCI Yeast Anticancer Drug Screen. Data for the mec2-1 strain (AID 157); conditions: S. cerevisiae mec2-1 strain, at 50.0 µM, active compounds read high
Outline: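 Growth inhibition is read against vehicle-treated controls after compound exposure of the mec2-1 yeast strain, which is defective in DNA damage repair or cell cycle control.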

[3] = NCI Yeast Anticancer Drug Screen. Data for the sgs1 mgt1 strain (AID 161);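 note: 0% = growth of cultures given vehicle only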; conditions: S. cerevisiae sgs1 mgt1 strain, at 50.0 µM, active compounds read high
Outline: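 Percent growth inhibition was derived by comparing compound-exposed mutant yeast with vehicle-exposed cultures. The strain carries alterations in DNA damage repair.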

[4] = NCI Yeast Anticancer Drug Screen. Data for the cln2 rad14 strain (AID 165);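 note: 0% = growth equal to vehicle treated cultures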; conditions: S. cerevisiae cln2 rad14 strain, at 50.0 µM, active compounds read high
Outline: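 Growth inhibition, relative to vehicle-treated controls, is the read-out. The test organism is a yeast strain with defined genetic alterations, cln2 rad14.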

[5] = NCI Yeast Anticancer Drug Screen. Data for the bub3 strain (AID 167); conditions: S. cerevisiae bub3 mutant strain, at 50.0 µM, active compounds read high
Outline: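 Whole-cell yeast assay. The mutant strain was incubated with compounds, and growth inhibition was determined by comparison with vehicle-treated cells.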

[6] = NCI Yeast Anticancer Drug Screen. Data for the mlh1 rad18 strain (AID 175); conditions: S. cerevisiae mlh1 rad18 strain growth inhibition; at 50.0 µM; active compounds read high
Outline: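 Cells of a genetically altered yeast strain, deficient in DNA damage repair, were treated with compound. Their growth was then compared with that of vehicle-treated cultures to give inhibition.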

Measured: growth inhibition

CC1(C)COC(c2c(F)cccc2Cl)=N1
inactive: [1] 3% | [2] -13.8% | [3] 6.2% | [4] 22.4% | [5] 11.7% | [6] 13.2%

CCCCCCCC/C(C=O)=C\c1ccc(C)cc1
inactive: [1] 53% | [2] 33.8% | [3] 55% | [4] 51.7% | [5] 66% | [6] 62.6%

O=C1c2cc3c(cc2CC12Cc1cc4c(cc1C2)CCC4)CCC3
inactive: [1] -14.6% | [2] 1.4% | [3] -8% | [4] 7.45% | [5] -3% | [6] -1.35%

CC(C)[C@@H]1OC(=O)[C@@H](C)NC(=O)[C@@H]2CCCN2C1=O (cyclo([Hiv]-Pro-[dA]))
inactive: [1] -38.2% | [2] -6.75% | [3] -15.1% | [4] 5.95% | [5] -22.6% | [6] -16.4%

CC(=O)Nc1cc(C)ccn1
inactive: [1] 1.2% | [2] 0.6% | [3] 10.6% | [4] -35% | [5] -2.95% | [6] 19.4%

OCC(O)C(O)Cc1cnc(C(O)C(O)C(O)CO)cn1 (stereo unspecified)
inactive: [1] 6.65% | [2] 5.65% | [3] -6.95% | [4] -20.2% | [5] -9.45% | [6] 6.4%

O=C(O)CCC(NC(=O)OCc1ccccc1)C(=O)NCC(=O)O (stereo unspecified) (Cbz-[ξE]-Gly-OH)
inactive: [1] 12.3% | [2] 2.85% | [3] 0.35% | [4] 46.8% | [5] 3.15% | [6] -6.5%

CCN(CC)CCN(C)c1ccccc1
inactive: [1] 9.85% | [2] 4.35% | [3] -2.05% | [4] -1.05% | [5] -0.1% | [6] 0.3%

Cc1ccccc1N1C(N)=C(C#N)C(C#N)(C#N)C1c1ccccc1 (stereo unspecified)
inactive: [1] 8.8% | [2] 22.2% | [3] -14.6% | [4] -10.6% | [5] -12.4%
active: [6] 87.8%

COc1cccc(CCC(=O)O)c1
inactive: [1] -11.7% | [2] -9.75% | [3] -21.6% | [4] 31% | [5] -1.45% | [6] 2.7%

CC(=O)Nc1ccc(S(=O)(=O)NN)cc1
inactive: [1] -15.7% | [2] -12.1% | [3] -4.75% | [4] 10.2% | [5] 5.25% | [6] 9.1%

CCOC(=O)C(C(=O)OCC)C(c1ccccc1)c1ccccc1OC (stereo unspecified)
inactive: [1] 6.9% | [2] 12% | [3] 4.15% | [4] 17% | [5] 12.3% | [6] -9.55%

O=CC1=CCC2c3[nH]c4ccccc4c3CCN2C1 (stereo unspecified)
inactive: [1] 24.9% | [2] 20.5% | [3] 25.7% | [4] 27.2% | [5] 28.2% | [6] 19.8%

COC(=O)c1ccccc1N(C(=O)c1ccccc1)c1ccccc1C
inactive: [1] -16.1% | [2] -13.3% | [3] -18.9% | [4] 10.4% | [5] -11.3% | [6] -55%

NC1=NN(c2ccccc2)C(=O)/C1=C\n1c(=S)[nH]c2ccccc21
inactive: [1] -22.4% | [2] -19.9% | [3] -39.6% | [4] -16.3% | [5] -25.4% | [6] -26.6%

N=C(N)SC1CC2CC1C1C=CCC21 (stereo unspecified)
inactive: [1] 6.65% | [2] -6.6% | [3] 16.4% | [4] -19.1% | [5] 9.05% | [6] 16.2%

CN(C)[C@@H]1C(=O)C(C(=O)NCN2CCN(C(=N)N=C(N)N)CC2)=C(O)[C@@]2(O)C(=O)C3=C(O)c4c(O)cccc4[C@@](C)(O)[C@H]3C[C@@H]12
inactive: [1] -0.05% | [2] 1.65% | [3] -3.2% | [4] 14.2% | [5] 10.7% | [6] -5%

CCN(c1ccccc1)S(=O)(=O)c1ccc(Oc2ccccc2)c(N)c1
inactive: [1] 27.2% | [2] -18.9% | [3] 16.9% | [4] 12.5% | [5] 36.5% | [6] -10.8%

O=C(O)COc1c2occc2cc2ccc(=O)oc12
inactive: [1] 7.9% | [2] -12.4% | [3] 22.7% | [4] 1.55% | [5] -3.1% | [6] 6%

COC(C)C(NC(=O)C1CCCN1C)C1OC(SCCOC(=O)c2ccccc2O)C(O)C(O)C1O (stereo unspecified)
inactive: [1] 8.3% | [2] 6.3% | [3] -13.6% | [4] 13.4% | [5] 3.45% | [6] 31.6%

COc1ccccc1/C=C/C(=O)N1CCC2(CC1)C(=O)N(C)CN2c1ccccc1
inactive: [1] -16% | [2] 8.45% | [3] -17.3% | [4] -15.1% | [5] -0.35% | [6] -2.4%

COCCN(C(=O)c1ccccc1)C1CCC2(SCCS2)c2[nH]c3ccccc3c21 (stereo unspecified)
inactive: [1] 16.1% | [2] 14.6% | [3] 3.75% | [4] -35.2% | [5] -1.75% | [6] 41%

O=C(OC(=O)c1cccnc1)c1cccnc1
inactive: [1] -30.2% | [2] -9.5% | [3] -7.75% | [4] 11.5% | [5] -2.85% | [6] 6.65%

Cc1[nH]c2ccc(-c3ccccc3)cc2c1CC(=O)OC(C)C
active: [1] 97% | [2] 98.5% | [3] 98.2% | [4] 97.8% | [5] 98.2% | [6] 98%

N#CC(c1ccccc1)N(C(N)=O)c1ccccc1 (stereo unspecified)
inactive: [1] -3.15% | [2] 8.5% | [3] 8.05% | [4] -2.85% | [5] 6.4% | [6] 4.2%

COc1ccccc1N1C(Cl)C(=O)C1c1c[nH]c2ccccc12 (stereo unspecified)
inactive: [1] 26.9% | [2] -40.3% | [3] -28.7% | [4] 4.4% | [5] -26.6% | [6] -34.9%

CC(=O)OC1OC(C)C(OC(=O)c2ccccc2)C1OC(C)=O (stereo unspecified)
inactive: [1] 21.1% | [2] -3.15% | [3] 2.3% | [4] -1.25% | [5] 6.25% | [6] 33.6%

Cc1ccc(NC(=O)C2C(=O)N(c3ccc(C)c(C)c3)C(=O)C2N=N)cc1C (stereo unspecified)
inactive: [1] 7.9% | [2] 34.8% | [3] 26.6% | [4] -41.8% | [5] 0.35% | [6] 44.9%

CN=Cc1c(O)ccc2ccccc12.[Cu+2]
inactive: [1] 15.3% | [2] 7.6% | [3] 1.7% | [4] 6.45% | [5] -32.9% | [6] 52.9%

COC(=O)Nc1nc2ccccc2n1-c1ccccc1
inactive: [1] 18.9% | [2] 2.85% | [3] 10.6% | [4] 14.2% | [5] 16.4% | [6] 17.5%

COC(=O)C(=C(C)C)S(=O)c1ccccc1 (stereo unspecified)
inactive: [1] -9.85% | [2] 1.4% | [3] -3.55% | [4] -16% | [5] -13.6% | [6] 3.45%

Clc1ccc(C2N(Cc3ccccc3)CCC3CCCCN32)cc1Cl (stereo unspecified)
inactive: [1] -10.1% | [2] -21.6% | [3] 13.7% | [4] 26.1% | [5] -10.1% | [6] -1.4%

CNC(=O)C(C)NC(=O)C(Cc1ccccc1)NC(=O)OC(C)(C)C (stereo unspecified)
inactive: [1] -10.2% | [2] -57.7% | [3] -16.2% | [4] -28.8% | [5] -19.2% | [6] 1.05%

NC1CCC(P(=O)(O)O)CC1 (stereo unspecified)
inactive: [1] -0.35% | [2] 3.45% | [3] -4.75% | [4] -9.65% | [5] -6.2% | [6] -5.1%

CC1(C)C2C/C(=N/O)C(=O)C1C2 (stereo unspecified)
inactive: [1] -4.5% | [2] 4.05% | [3] 8.8% | [4] 14.6% | [5] -16.9% | [6] -20.2%

CCc1cc(O)cc(C)c1Cl
inactive: [1] 55.1% | [2] 29.6% | [3] 46.1% | [4] 46.4% | [5] 44.3% | [6] 26.1%

O=C1C(O)=C(Cl)C(=O)C(OC2=C(Cl)C(=O)C(OC3=C(Cl)C(=O)C(OC4=C(Cl)C(=O)C(Cl)=C(Cl)C4=O)=C(Cl)C3=O)=C(Cl)C2=O)=C1Cl
inactive: [1] 9.55% | [2] 3.5% | [3] -17.3% | [4] -4.3% | [5] -2.35% | [6] 22.3%

O=C(Nc1ccc([N+](=O)[O-])c2c1C(=O)c1ccccc1C2=O)c1ccccc1
inactive: [1] -7.7% | [2] -12.1% | [3] -5.95% | [4] -43.4% | [5] 10.1% | [6] -2.9%

CC(C)CN(CC(C)C)C(=O)c1ccc([N+](=O)[O-])cc1
inactive: [1] -7.3% | [2] 22.8% | [3] 16.9% | [4] -26.2% | [5] 38.1% | [6] 20.9%

O=S(=O)(O)c1cccc2c1oc1ccccc12
inactive: [1] 8.85% | [2] -37.4% | [3] -3.75% | [4] 19% | [5] -10.1% | [6] -19%

CCOC(=O)c1nc2c(C)nc(N)nc2[nH]c1=O
inactive: [1] -0.35% | [2] -1.2% | [3] -12% | [4] -32.1% | [5] -5.6% | [6] -3.1%
